The supplement of paper PMC7411640
Structures can show the parent of a compound that is named as a salt.

System: MDA-MB-468
Experiment: phospho-S6 immunofluorescence (DAPI-normalised), per-plate z-score; higher = higher phospho-S6 signal (less pathway suppression)
Details: 24 h
Experimental: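 GPCR-targeted compound library (MedChemExpress HY-L006) tested on MDA-MB-468 PTEN-null TNBC cells in 384-well plates at 0.1, 1 or 10 uM, combined with vehicle, GDC0941 450 nM or lapatinib 1 uM, for 24 h. Phospho-S6 (S240/244) immunofluorescence normalised to DAPI and expressed as a per-plate z-score; values are the mean of biological triplicates.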

SMILES | phospho-S6 immunofluorescence (z-score) (co-treatment: GDC0941 450 nM) | phospho-S6 immunofluorescence (z-score) (co-treatment: lapatinib 1 uM) | phospho-S6 immunofluorescence (z-score) (co-treatment: vehicle)
CC(C)NCC(O)COc1ccc(CCOCC2CC2)cc1 (centres undefined) [Betaxolol (hydrochloride)] (compound 10 µM) | 0.79 | 0.07 | 0.74
Cc1ccc(OCC(O)C(C)NC(C)C)c2c1CCC2 (centres undefined) [ICI 118,551 (hydrochloride)] (compound 10 µM) | 1.2 | -1.56 | 0.46
CC(C)NC[C@H](O)COc1ccc(CCOCC2CC2)cc1 [Levobetaxolol (hydrochloride)] (compound 10 µM) | -0.39 | -0.2 | -0.19
CC(CN(C)C)CN1c2ccccc2CCc2ccccc21 (centres undefined) [Trimipramine (maleate)] (compound 10 µM) | -1.05 | -2.53 | -0.39
COc1ccc2cc(OCC3(C(=O)O)CN(C(=O)c4ccc(F)cc4)C3)ccc2c1 (compound 10 µM) | -1.13 | 0.61 | 0.47
CC(C)COc1ccc(CNC(=O)N(Cc2ccc(F)cc2)C2CCN(C)CC2)cc1 [Pimavanserin tartrate] (compound 10 µM) | -3.99 | -6.18 | -5.03
CCNC(=O)[C@@H]1CCCN1C(=O)[C@H](CCCN=C(N)N)NC(=O)[C@H](CC(C)C)NC(=O)[C@@H](C)NC(=O)[C@H](Cc1ccc(O)cc1)NC(=O)[C@H](CO)NC(=O)[C@H](Cc1c[nH]c2ccccc12)NC(=O)[C@H](Cc1cnc[nH]1)NC(=O)[C@@H]1CCC(=O)N1 [Alarelin (Acetate)] (compound 10 µM) | 0.86 | -0.01 | 1
Nc1ccc(/C=C/c2cccc(C(=O)O)n2)cc1 (compound 10 µM) | 0.9 | 0.88 | 1.07
CC(C)(C)NC[C@H](O)COc1nsnc1N1CCOCC1 [(S)-Timolol (Maleate)] (compound 10 µM) | -0.17 | 0.33 | -0.06
NCCc1ccc(O)c(O)c1 [Dopamine (hydrochloride)] (compound 10 µM) | 0.84 | 0.53 | 0.15
OC[C@H]1O[C@@H](n2cnc3c(NCc4ccc(O)cc4)ncnc32)[C@H](O)[C@@H]1O [N6-(4-Hydroxybenzyl)adenosine] (compound 10 µM) | -0.95 | 1.31 | 0.96
C[C@]12CCC(=O)C=C1CC[C@@H]1[C@@H]2[C@@H](O)C[C@@]2(C)[C@H]1CC[C@]2(O)C(=O)CO [Hydrocortisone] (compound 10 µM) | -4.8 | -4.13 | -2.96
CN1[C@@H]2CC[C@H]1C[C@@H](OC(=O)C(O)c1ccccc1)C2 (some centres undefined) [Homatropine (Bromide)] (compound 10 µM) | -0.26 | 0.08 | 0.37
